# Screening data: PubChem, Milwaukee Institute for Drug Discovery
# Compounds with a hit are over-represented: about 7.6% of the library has one in this group of screens.
# Cy5 interf NS3h – counter-screen for HCV NS3 helicase inhibitors: fluorescence interference; Cy5-dT15 DNA with NS3h; actives lie on both sides; signal over control mean, under 1 quenches; fluorescence interference ratio at 100 µM; 6% of 16,000 active; AID 720488;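 active = compound fluorescence over control fluorescence at most 0.8, a quencher, or at least a set upper limit, an enhancer; inactive = ratio between 0.8 and the set upper limit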
# NS3h inh CB – blocks HCV NS3 helicase binding to DNA; NS3h Cy5-dT15 DNA binding, fluorescence polarization; inhibition, % at 100 µM; 1.6% of 16,000 active;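 active = inhibition above the average over every tested compound plus 3 SD, cut at about 40% in these data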
# HCV NS3h conf – hepatitis C NS3 helicase inhibition, confirmation | 20% of 240 active | NS3h binding to Cy5-dT15 DNA, fluorescence polarization | shares compounds with NS3h inh CB | inhibition, % at 100 µM | AID 720485;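 active = percent inhibition of 50% or more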
# SSB-DNA FP CB – counter-screen for HCV NS3 helicase inhibitors: E. coli SSB binding. shares compounds with NS3h inh CB. 40% of 240 active. E. coli SSB binding Cy5-dT15, fluorescence polarization. AID 720486. inhibition, % at 100 µM;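 active = inhibition of at least 50%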;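 also: displacers lower Cy5 polarization so higher inhibition means more SSB displaced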
# Target sequence (P0AGE0 whole entry, looked up): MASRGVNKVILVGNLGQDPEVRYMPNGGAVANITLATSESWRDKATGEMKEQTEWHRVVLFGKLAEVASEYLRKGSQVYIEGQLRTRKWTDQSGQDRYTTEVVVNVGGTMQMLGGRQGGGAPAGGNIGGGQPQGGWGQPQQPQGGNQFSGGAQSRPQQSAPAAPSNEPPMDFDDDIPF
# Cy5 SSB interf – enhances or quenches Cy5-DNA fluorescence with E. coli SSB; shares compounds with NS3h inh CB; Cy5-dT15/E. coli SSB fluorescence interference; actives lie on both sides; fluorescence interference ratio at 100 µM; 8% of 240 active; AID 720487;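 active = fluorescence interference ratio at or above 1.2, signal boosting, or at or below 0.8, signal quenching; inactive = ratio between 0.8 and 1.2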
# Cy5 fluor confirm – Cy5 fluorescence interference, confirmation counter-screen. shares compounds with NS3h inh CB. Cy5-dT15 DNA/NS3h fluorescence interference counterscreen. fluorescence interference ratio at 100 µM, hits read low. 44% of 240 active;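 active = fluorescence interference ratio at or below 0.8 quencher or at or above a set limitenhancer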
# A number is an active result; . = inactive; / = no result shown.
SMILES,Cy5 interf NS3h,NS3h inh CB,HCV NS3h conf,SSB-DNA FP CB,Cy5 SSB interf,Cy5 fluor confirm
C=CCN1C(=O)/C(=C\c2ccc(C=O)cc2)SC1=S,.,.,/,/,/,/
CCCCCCN1C(=O)C(=O)C(=C(O)c2ccccc2)C1c1ccc(N(C)C)cc1 (configuration not stated),.,.,/,/,/,/
COc1c(Cl)cc(C(=O)Nc2ccc(N3CCOCC3)cc2)cc1Cl,.,.,/,/,/,/
O=C1NN(c2ccc(Br)cc2)C(=O)/C1=C\c1ccc(-c2cccc(C(=O)O)c2)o1,.,.,/,/,/,/
O=C1C=CC(=O)N1c1ccc(Br)cc1[N+](=O)[O-],.,79.0,70.0,.,.,.
Cc1ccc(S(=O)(=O)C(CC(=O)c2ccccc2)c2cccs2)cc1 (configuration not stated),.,.,/,/,/,/
COc1ccccc1N1CCN(/N=C\c2ccc(C(=O)O)cc2)CC1,.,.,/,/,/,/
CCOC(=O)c1c(NC(=O)c2ccccc2F)sc(C(=O)Nc2cc(C(F)(F)F)ccc2Cl)c1C,.,.,/,/,/,/
O=C1NC(=Nc2ccc(F)cc2)S/C1=C/c1ccccc1F,1.7,112,.,.,.,.
Cc1cc(C)c([N+](=O)[O-])cc1-c1ccc(/C=c2\sc3nc4ccccc4n3c2=O)o1,1.56,120.8,.,.,.,.
O=C(O)/C=C\C(=O)Nc1ccc(C(=O)c2ccccc2)cc1,.,.,/,/,/,/
Cc1ccc(C(=O)Nc2ccc3nn(-c4cccc([N+](=O)[O-])c4)nc3c2)cc1,.,.,/,/,/,/
CCOC(=O)c1[nH]c(=O)[nH]c1CSc1ccccn1,.,43.8,.,.,.,.
Cc1ccc(-n2nc3ccc(NC(=O)c4cccs4)cc3n2)cc1Cl,.,.,/,/,/,/
O=C(NC(O)C(Cl)(Cl)Cl)c1ccc([N+](=O)[O-])cc1 (configuration not stated),.,.,.,.,.,0.78
Cc1cc(Cl)ccc1OCC(O)CN1CCCC1 (configuration not stated),.,.,/,/,/,/
COc1ccc(OC(C)C(=O)Nc2ccccc2Cl)cc1 (configuration not stated),.,.,/,/,/,/
O=C1NC(=S)N(c2ccccc2)C(=O)/C1=C/c1ccc(-c2cccc(C(=O)O)c2)o1,.,83,.,82,.,0.79
Cc1ccc(-c2csc(/C(C#N)=C/c3cccc4ccccc34)n2)cc1,.,.,/,/,/,/
O=C1NC(=S)N(c2ccc(Cl)cc2)C(=O)/C1=C\c1ccc(-c2cccc(C(=O)O)c2)o1,.,72,57,98,.,.
CCOc1ccc2cc(S(=O)(=O)N3CCC(C)CC3)ccc2c1,.,.,/,/,/,/
O=C1NC(=S)NC(=O)C1=Cc1ccc(OCc2ccccc2Cl)cc1,.,48,.,61,.,0.75
O=C(O)/C=C/c1cccc(NS(=O)(=O)c2ccccc2)c1,.,.,/,/,/,/
CCOC(=O)c1sc(NC(=O)CCCOc2ccc(Cl)cc2Cl)nc1C,.,.,.,.,.,0.746
Cc1cc(-c2ccc(Cl)cc2)nc2cc(C(=O)O)nn12,.,.,/,/,/,/
SMILES,Cy5 interf NS3h,NS3h inh CB,HCV NS3h conf,SSB-DNA FP CB,Cy5 SSB interf,Cy5 fluor confirm
C=CCN1C(=O)/C(=C/c2ccc(I)o2)SC1=S,.,.,/,/,/,/
Cc1ccccc1/C=C1\SC(=S)N(C(C(=O)O)C(C)C)C1=O (configuration not stated),.,.,/,/,/,/
COc1cccc(/C=C2/SC(N)=NC2=O)c1,1.3,53,.,.,.,.
O=C1NC(=Nc2cccnc2)S/C1=C\c1ccc(F)cc1,.,.,/,/,/,/
Cc1ccc(N2C(=O)C=CC2=O)cc1[N+](=O)[O-],.,75,61,.,.,.
CN(C)c1ccc(NC(=O)c2ccccc2Cl)cc1,.,.,/,/,/,/
Cc1ccc(-c2nnc(SCC(=O)Nc3ccc(F)cc3)o2)cc1,.,61.9,.,.,.,.
O=C(CSc1cc(Cl)ccc1Cl)Nc1cccc(Cl)c1,.,.,/,/,/,/
CC(C)(C)c1ccc(C2=N/C(=C\c3cccnc3)C(=O)O2)cc1,.,.,/,/,/,/
C=CCOC(=O)C1=C(C)NC(C)=C(C(=O)OCC=C)C1c1ccc(O)c(OCC)c1,.,.,/,/,/,/
O=C(/C=C/c1c[nH]c2ccccc12)c1ccc([N+](=O)[O-])cc1,.,43,.,.,.,.
O=C(NC(=S)N1CCCCCC1)c1cccnc1,.,.,/,/,/,/
CCc1cc(C)cc(OCCn2cc(C=C3C(=O)NC(=S)NC3=O)c3ccccc32)c1,.,.,/,/,/,/
O=C(NCC(c1ccccc1)c1ccccc1)Nc1cccc(Cl)c1,.,.,/,/,/,/
Cc1nc2cc(-c3ccccc3Cl)[nH]n2c(=O)c1Cl,.,.,/,/,/,/
CCc1nc2ccccc2n1Cc1ccc([N+](=O)[O-])cc1,.,.,/,/,/,/
COc1ccc(NC(=O)c2nn3c(c2Br)NC(c2cccs2)CC3C(F)(F)F)cc1OC (configuration not stated),.,.,/,/,/,/
Cc1cccc(OCC(=O)O/N=C(/N)Cc2cccc3ccccc23)c1,.,.,/,/,/,/
